Composite z-score and z-score data for five compounds are collected here from PubChem BioAssay.

Calls of active or inactive are those of the source.

Assay [1] is described as follows: binders of probe aFSTL3 on microarray, primary screen, stem cell growth factor project, biochemical, small-molecule microarray, fluorescence 635/667 (AID 1064).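 Further: measures binding of the biotinylated anti-FSTL3 antibody to printed compounds.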 The following applies: higher = more signal.
The nature of assay [2]: binders from COS7 lysate, DM2A8 probe, primary screen, torsin A project, cell lysate, small-molecule microarray, fluorescence 635/667 (AID 1065). As to conditions: higher = more signal, COS7 lysate expressing mutant human TOR1A.
A short description of assay [3]: binders of probe aFGF2 on microarray, primary screen, stem cell growth factor project, biochemical, small-molecule microarray, fluorescence 635/667 (AID 1067).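 Further: measures binding of biotinylated aFGF2 protein to printed compounds on slides; z-score merges feature fluorescence and signal-to-noise across triplicate slides.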 The following applies: higher = more signal.
Assay [4] in a line: binders of probe aFGF10 on microarray, primary screen, stem cell growth factor project, biochemical, small-molecule microarray, fluorescence 635/667 (AID 1071).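 Further: score merges 667 nm spot intensity and signal to noise from triplicate slides.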 As to conditions: higher = more signal.
Assay [5] addresses Neurogenic locus notch homolog protein 2 (Homo sapiens) (UniProt Q04721). As to the kind of experiment: Notch2 binders on small-molecule microarrays, primary screen, biochemical, small-molecule microarray, 635 nm fluorescence, stem cell growth factors (AID 1073). As to conditions: Notch2 binding, higher = more signal.
In assay [6] the target is Pro-neuregulin-1, membrane-bound isoform (Homo sapiens) (UniProt Q02297). As to the kind of experiment: NRG1 binders on small-molecule microarrays, primary screen, psychiatric disease protein project, biochemical, small-molecule microarray, fluorescence 635/667 (AID 1075).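 Further: score combines 667 nm spot fluorescence with signal to noise.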 The following applies: NRG1 binding, 635 nm fluorescence, higher = more signal.
Assay [7] deals with Neuregulin-1 EGF-like domain. The experiment in a line: binders of neuregulin-1 EGF-like domain, primary screen, biochemical, small-molecule microarray, 635 nm fluorescence (AID 1081).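 Further: binding of the protein to compounds printed on small-molecule microarray slides.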 The following applies: small-molecule microarray binding, higher = more signal.
Assay [8] is described as follows: FRG1 promoter luciferase signal modulators, primary screen, FRG1 inhibition for FSHD, cell-based, C2C12 myotubes, firefly/Renilla luciferase, luminescence (AID 1084). As to conditions: higher = more signal, called active from +8 up or from −8 down.
A short description of assay [9]: binders of probe aFST on microarray, primary screen, stem cell growth factor project, biochemical, small-molecule microarray, fluorescence 635/667 (AID 1086).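 Further: score merges 667 nm fluorescence with signal-to-noise of each printed compound spot.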 As to conditions: higher = more signal.
The nature of assay [10]: binders of probe aHhip on microarray, primary screen, stem cell growth factor project, biochemical, small-molecule microarray, fluorescence 635/667 (AID 1087).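 Further: score merges spot fluorescence at 667nm with spot signal to noise ratio.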 As to conditions: higher = more signal.
The test system of assay [11] is PRMT1 (protein arginine N-methyltransferase 1). As to the kind of experiment: PRMT1 binders on small-molecule microarrays, primary screen, biochemical, small-molecule microarray, 635 nm fluorescence (AID 1088).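 Further: binding of Prmt1 protein to compounds spotted on small-molecule microarray slides.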 The following applies: small-molecule microarray binding, higher = more signal.
Assay [12] in a line: yeast growth modulation, basal conditions, primary screen, YJM789 clinical isolate, OD600, 24 h (AID 1089).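 Further: growth of clinical yeast isolate S. cerevisiae YJM 789 seeded 1000 cells per well; test concentration not given here.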 The following applies: S. cerevisiae YJM789 growth, higher = more signal, called active from +8 up or from −8 down.
A short description of assay [13]: fission yeast growth modulation, primary screen, strain 972, OD600, 24 h, no modulator (AID 1090).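 Further: basal condition with compound alone and no growth modifier present; test concentration not given here.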 The following applies: S. pombe 972 growth, higher = more signal, called active from +8 up or from −8 down.
The nature of assay [14]: S. cerevisiae growth modulation with rapamycin, primary screen, strain BY4716, OD600, 96 h (AID 1091). Further: test concentration not given here. As to conditions: higher = more signal, called active from +8 up or from −8 down.
Assay [15] deals with Torsin-1A-interacting protein 2 (Homo sapiens) (UniProt Q8NFQ8). As to the kind of experiment: LULL1 binders on small-molecule microarray, primary screen, cell lysate, human LULL1 lysate, 635/667 nm fluorescence (AID 1092).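 Further: probe is lysate of COS7 cells overexpressing human LULL1; score merges per-feature 667 nm fluorescence with signal-to-noise.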 As to conditions: hLULL1 lysate binding, 635 nm fluorescence, higher = more signal.
Assay [16] is described as follows: E. coli growth modulation, two-sided OD650, primary screen, E. coli filamentation project, strain DRC41, 24 h (AID 1093).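 Further: MC1000 strain lacking acrAB efflux and sulA so SOS filamentation is blocked; test concentration not given here.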 As to conditions: OD650, 24 h, higher = more signal, called active from +8 up or from −8 down.
A short description of assay [17]: small-molecule microarray binders of probe aLefty2, primary screen, biochemical, biotinylated probe, 635/667 nm fluorescence (AID 1094).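 Further: score merges spot fluorescence near 667 nm with spot signal-to-noise ratio.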 The following applies: higher = more signal.
Assay [18] concerns Noggin (protein binding on small-molecule microarray). The experiment in a line: Noggin binders on small-molecule microarray, primary screen, biochemical, 635/667 nm fluorescence (AID 1095).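 Further: score merges 667 nm feature fluorescence with signal to noise over triplicate slides.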 As to conditions: 635 nm fluorescence, higher = more signal.
Assay [19] deals with Neurogenic locus notch homolog protein 3 (Homo sapiens) (UniProt Q9UM47). As to the kind of experiment: NOTCH3 binders on small-molecule microarray, primary screen, biochemical, 635/667 nm fluorescence (AID 1096). As to conditions: NOTCH3 binding, 635 nm fluorescence, higher = more signal.
Assay [20] is described as follows: small-molecule microarray binders of probe aEGFR, primary screen, biochemical, biotinylated probe, 635/667 nm fluorescence (AID 1097).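 Further: probe is a biotinylated anti-EGFR antibody binding compounds printed on slides; score combines fluorescence near 667 nm and signal to noise of each spot.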 The following applies: higher = more signal.

Chain of Pro-neuregulin-1, membrane-bound isoform (Homo sapiens) (Q02297 whole entry, looked up, the tested form may be a part, canonical isoform): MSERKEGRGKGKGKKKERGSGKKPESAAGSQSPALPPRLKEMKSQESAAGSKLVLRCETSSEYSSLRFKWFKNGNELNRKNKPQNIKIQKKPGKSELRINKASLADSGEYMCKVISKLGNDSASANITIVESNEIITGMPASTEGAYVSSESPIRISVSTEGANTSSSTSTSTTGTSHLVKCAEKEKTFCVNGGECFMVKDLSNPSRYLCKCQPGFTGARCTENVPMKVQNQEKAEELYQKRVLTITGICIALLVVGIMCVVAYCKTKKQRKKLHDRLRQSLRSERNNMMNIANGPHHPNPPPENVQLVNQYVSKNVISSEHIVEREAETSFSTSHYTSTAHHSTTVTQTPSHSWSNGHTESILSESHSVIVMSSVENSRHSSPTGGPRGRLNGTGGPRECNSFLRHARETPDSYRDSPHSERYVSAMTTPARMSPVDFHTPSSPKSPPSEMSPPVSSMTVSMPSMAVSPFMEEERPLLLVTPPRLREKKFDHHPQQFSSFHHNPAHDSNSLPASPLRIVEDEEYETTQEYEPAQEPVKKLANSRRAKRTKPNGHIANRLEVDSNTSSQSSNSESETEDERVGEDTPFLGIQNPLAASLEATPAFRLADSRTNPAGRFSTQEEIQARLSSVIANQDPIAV
Chain of Torsin-1A-interacting protein 2 (Homo sapiens) (Q8NFQ8 whole entry, looked up): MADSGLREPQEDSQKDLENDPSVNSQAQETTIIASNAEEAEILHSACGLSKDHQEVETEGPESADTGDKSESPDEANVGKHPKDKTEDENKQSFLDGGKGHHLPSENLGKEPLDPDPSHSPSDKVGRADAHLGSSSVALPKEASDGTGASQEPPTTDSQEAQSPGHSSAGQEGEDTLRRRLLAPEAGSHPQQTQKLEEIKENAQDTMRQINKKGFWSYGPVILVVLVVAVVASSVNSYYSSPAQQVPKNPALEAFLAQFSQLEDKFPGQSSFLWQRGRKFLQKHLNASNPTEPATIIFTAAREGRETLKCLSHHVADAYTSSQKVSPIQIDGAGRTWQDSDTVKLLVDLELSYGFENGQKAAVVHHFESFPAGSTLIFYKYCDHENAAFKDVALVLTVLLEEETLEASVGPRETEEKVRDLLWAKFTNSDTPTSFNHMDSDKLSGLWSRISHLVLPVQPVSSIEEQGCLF
Chain of Neurogenic locus notch homolog protein 2 (Homo sapiens) (Q04721 whole entry, looked up, canonical isoform): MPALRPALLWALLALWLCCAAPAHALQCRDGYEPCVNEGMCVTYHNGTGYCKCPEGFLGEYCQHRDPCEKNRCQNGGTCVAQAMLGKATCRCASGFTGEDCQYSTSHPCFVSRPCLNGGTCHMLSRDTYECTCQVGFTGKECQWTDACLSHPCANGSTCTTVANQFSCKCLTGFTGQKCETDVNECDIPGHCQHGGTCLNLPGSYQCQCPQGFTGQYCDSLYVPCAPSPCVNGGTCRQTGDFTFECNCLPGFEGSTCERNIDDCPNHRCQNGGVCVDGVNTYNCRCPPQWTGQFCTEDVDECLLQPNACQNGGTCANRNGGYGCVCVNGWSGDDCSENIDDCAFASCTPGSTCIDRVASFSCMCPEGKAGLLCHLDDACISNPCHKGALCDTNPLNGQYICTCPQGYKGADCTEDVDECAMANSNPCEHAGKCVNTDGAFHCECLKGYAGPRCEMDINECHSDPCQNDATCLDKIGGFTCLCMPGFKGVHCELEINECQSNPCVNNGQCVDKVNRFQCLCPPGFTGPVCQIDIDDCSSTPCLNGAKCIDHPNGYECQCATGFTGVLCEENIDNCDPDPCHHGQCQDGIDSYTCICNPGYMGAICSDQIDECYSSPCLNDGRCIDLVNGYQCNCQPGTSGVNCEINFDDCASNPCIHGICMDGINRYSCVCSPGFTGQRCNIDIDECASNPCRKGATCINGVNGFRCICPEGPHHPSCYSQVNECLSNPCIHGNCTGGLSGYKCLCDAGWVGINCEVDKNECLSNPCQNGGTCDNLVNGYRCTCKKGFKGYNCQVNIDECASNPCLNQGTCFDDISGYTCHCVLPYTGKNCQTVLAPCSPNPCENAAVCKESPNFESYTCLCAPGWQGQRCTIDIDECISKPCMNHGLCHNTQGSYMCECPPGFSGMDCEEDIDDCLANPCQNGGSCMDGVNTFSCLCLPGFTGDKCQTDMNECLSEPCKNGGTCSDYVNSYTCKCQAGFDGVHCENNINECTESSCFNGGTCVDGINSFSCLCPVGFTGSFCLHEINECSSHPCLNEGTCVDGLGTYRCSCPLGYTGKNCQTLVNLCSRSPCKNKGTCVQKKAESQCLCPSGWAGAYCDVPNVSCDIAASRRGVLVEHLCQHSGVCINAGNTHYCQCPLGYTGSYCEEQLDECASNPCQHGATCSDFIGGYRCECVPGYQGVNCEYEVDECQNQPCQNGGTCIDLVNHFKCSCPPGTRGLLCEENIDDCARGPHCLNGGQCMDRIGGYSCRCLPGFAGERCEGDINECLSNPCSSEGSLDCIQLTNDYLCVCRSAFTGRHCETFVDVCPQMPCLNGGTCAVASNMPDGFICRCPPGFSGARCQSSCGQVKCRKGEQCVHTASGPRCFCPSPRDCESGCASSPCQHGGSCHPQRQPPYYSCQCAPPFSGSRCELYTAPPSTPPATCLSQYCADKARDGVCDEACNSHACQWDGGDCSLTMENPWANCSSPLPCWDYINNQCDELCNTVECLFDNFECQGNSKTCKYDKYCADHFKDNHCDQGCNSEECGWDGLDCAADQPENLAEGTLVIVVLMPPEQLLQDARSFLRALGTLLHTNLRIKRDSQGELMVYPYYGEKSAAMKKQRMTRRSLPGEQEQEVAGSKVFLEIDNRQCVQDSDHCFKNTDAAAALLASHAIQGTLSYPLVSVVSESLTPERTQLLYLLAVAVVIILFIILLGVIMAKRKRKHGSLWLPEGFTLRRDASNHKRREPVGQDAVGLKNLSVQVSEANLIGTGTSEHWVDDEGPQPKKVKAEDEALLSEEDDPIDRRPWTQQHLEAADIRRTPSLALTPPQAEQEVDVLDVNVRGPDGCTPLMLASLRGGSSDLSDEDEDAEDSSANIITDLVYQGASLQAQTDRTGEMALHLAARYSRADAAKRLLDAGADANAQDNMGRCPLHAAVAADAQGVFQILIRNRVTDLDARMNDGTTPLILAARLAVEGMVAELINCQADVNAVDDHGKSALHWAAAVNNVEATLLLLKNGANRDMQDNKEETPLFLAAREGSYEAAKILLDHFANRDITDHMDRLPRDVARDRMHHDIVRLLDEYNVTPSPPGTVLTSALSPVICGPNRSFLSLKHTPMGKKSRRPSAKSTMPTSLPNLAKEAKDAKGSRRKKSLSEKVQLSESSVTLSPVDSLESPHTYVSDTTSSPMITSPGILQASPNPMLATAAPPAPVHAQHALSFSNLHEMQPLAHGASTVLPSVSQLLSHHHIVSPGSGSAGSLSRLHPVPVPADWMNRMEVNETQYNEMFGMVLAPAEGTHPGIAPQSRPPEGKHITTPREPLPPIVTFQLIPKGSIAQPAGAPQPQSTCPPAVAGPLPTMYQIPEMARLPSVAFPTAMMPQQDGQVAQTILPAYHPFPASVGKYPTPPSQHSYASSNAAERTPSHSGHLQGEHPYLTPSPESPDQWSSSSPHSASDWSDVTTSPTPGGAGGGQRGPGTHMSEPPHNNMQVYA

Consider `CCOC(=O)C1=CCC(c2cccc(Cl)c2)O1` (stereo not given), for which the composite z-score in [1] is -0.267; in [2], 0.491; in assay [3] it was -0.0036; in assay [4], 0.0428; in assay [5] it was 0.105; in assay [6], 1.06. The composite z-score in assay [7] was 0.575; in assay [9], 0.0826; in [10], -0.131; in assay [11], 0.487; in assay [15], 0.744; in assay [17], -0.0831. In addition, the composite z-score is -0.0785 in [18], 0.186 in assay [19] and -0.0953 in assay [20]. Besides, the z-score is -0.242 (inactive) in [8]; -2.79 (inactive) in assay [12]; -0.615 (inactive) in assay [13]; 3.33 (inactive) in [14]; 0.558 (inactive) in [16].
With `O=C(CS)NCCCCCNC(=O)[C@@H]1C[C@@H]2C(=O)N3CCC[C@H]3C(=O)N2[C@@H]1c1ccc(O)cc1`, the composite z-score in [1] is 0.344; in assay [2] it was 0.282; in assay [3], -0.0333; in assay [4] it was 0.354; in [5] it was -0.677; in assay [6], 0.33. In addition, the composite z-score in [7] was 1.32; in assay [9], -0.0412; in assay [10], 0.127; in [11], 1.09; in assay [15], 2.81; in [17] it was -0.0279. In addition, the composite z-score in assay [18] was -0.0286; in [19] it was 0.164; in assay [20] it was -0.118. The z-score is 0.0995 (inactive) in [8]; -0.0524 (inactive) in assay [12]; -0.207 (inactive) in [13]; 0.0036 (inactive) in assay [14]; 0.0681 (inactive) in [16].
Take `COC(=O)[C@@]1(Cc2ccc(OC)cc2)[C@H]2c3cc(C(=O)N(C)C)n(Cc4cc(F)c(F)c(F)c4)c3C[C@H]2CN1C(=O)c1ccccc1`: the composite z-score in [1] was 0.831; in [2], -0.136; in [3], 0.329; in assay [4], 0.594; in [5], 1.74; in assay [6], 1.81. In addition, the composite z-score in assay [7] came out at 1.08; in assay [9], 1.24; in assay [10], 0.987; in [11], 0.456; in assay [15], 3.44; in assay [17], 0.625. For the same compound, the composite z-score was -0.217 in [18], 1.04 in [19] and 0.58 in [20]. The z-score in [8] is 2.19 (inactive); in assay [12], 0.725 (inactive); in assay [13], 0.129 (inactive); in [14] it was 4.07 (inactive); in assay [16] it was -0.909 (inactive).
Turning to `COCCOC(=O)N1C(=O)[C@@]2(c3cc(C#Cc4ccc(OC)cc4)ccc31)[C@H](C(=O)N1CCc3cc(OC)c(OC)cc3C1)[C@H]1C(=O)O[C@H](c3ccccc3)[C@H](c3ccccc3)N1[C@@H]2c1ccc(O)cc1`, the composite z-score in assay [1] is -0.285; in assay [2] it was 0.613; in assay [3], -0.129; in [4], 0.64; in assay [5], 1.47; in [6] it was 1.17. The composite z-score in assay [7] was 1.19; in assay [9] it was -0.0689; in [10] it was -0.297; in assay [11] it was 1.55; in [15], 2; in assay [17], -0.23. The values for the composite z-score in [18], in assay [19] and in assay [20] were 0.614, 1.14 and -0.0197, respectively. Moreover, the z-score was 0.707 (inactive) in assay [8]; 1.99 (inactive) in assay [12]; 1.71 (inactive) in assay [13]; 2.29 (inactive) in [14]; 1.12 (inactive) in assay [16].
As to `CC(C)NC(=O)[C@@]1(Cc2ccccc2I)c2ccccc2C(=O)N(Cc2ccccc2C(F)(F)F)[C@H]1c1ccc(CO)cc1`, the composite z-score was 0.695 in [1]; 0.44 in [2]; -0.0316 in [3]; -0.0029 in assay [4]; 0.234 in [5]; 1.71 in assay [6]. In addition, the composite z-score in assay [7] amounted to 1.21; in assay [9], 0.0674; in assay [10], 0.533; in assay [11] it was 1.53; in assay [15], 2.84; in assay [17] it was 0.158. In addition, the composite z-score in assay [18] was 0.461; in assay [19] it was 0.662; in assay [20], -0.0304. The z-score in assay [8] was -2.61 (inactive); in assay [12] it was -0.442 (inactive); in [13] it was -1.48 (inactive); in [14], -0.918 (inactive); in assay [16] it was 0.125 (inactive).
